Activity calls are given as the source filed them. Rule for the calls: active = hit-call score of the fitted dose curve at least 0.9, where 1 is the maximum; inactive = score below 0.9.

Read-out in this assay: Vascular cell adhesion molecule 1 (VCAM1), VCAM1 (gene 7412)
The experiment in a line: BSK_MyoF_VCAM1: BioMAP Diversity Plus: MyoF Assay for Vascular cell adhesion molecule 1 (VCAM1) Biomarker Activity (AID 2284231). Conditions: primary human lung fibroblasts. The protocol:
BSK_MyoF is a cell-based, multiplexed-readout assay that uses lung fibroblasts, […], with measurements taken at 24 hours after chemical dosing in a microplate: 96-well plate.BSK_MyoF_VCAM1 is an assay component measured in the BSK_MyoF assay. It measures VCAM-1 antibody related to regulation of gene expression using ELISA technology.Data from the assay component BSK_MyoF_VCAM1 was analyzed at the endpoint, BSK_MyoF_VCAM1, in the positive analysis fitting direction relative to DMSO as the negative control and baseline of activity. Using a type of binding reporter, gain or loss-of-signal activity can be used to understand protein changes. To generalize the intended target to other relatable targets, this assay endpoint is annotated to the 'cell adhesion molecules' intended target family, where the subfamily is 'Immunoglobulin CAM'.
The levels of cell surface (or secreted, indicated by the prefix "s") biomarker endpoints were measured by ELISA. Overt cytotoxicity to cells in confluent adherent cultures (all systems other than the BT system) was assessed by measuring total protein levels using sulforhodamine B (SRB) staining in parallel cultures at the time of biomarker measurements, indicated as SRB endpoints. For proliferation assays for adherent cell types, individual cell types are cultured at sub-confluence and relative cell numbers quantified by SRB staining at time points optimized for each system (48 h: 3C and CASM3C systems; 72 h: BT and HDF3CGF systems; 96 h: SAg system). SRB was performed by staining cells with 0.1% SRB after fixation with 10% TCA and reading wells at 560 nm.Viability and proliferation of PBMC (T cells) was quantified by Alamar Blue reduction for the SAg and BT systems. For PBMC viability (referred to as PBMC Cytotoxicity within the assay endpoint names), cells were plated (75,000/well in a 96-well plate) and then chemical samples added for 1 h before addition of activators, SEB and TSST-1 (20 ng/mL final concentration each). Cells were incubated for 90 h. Then, Alamar Blue (20 uL/well) (Invitrogen, Cat DAL1100) was added for 6 h, and the plates were read with a fluorescence microplate reader at 546/580 nm (excitation/emission). For PBMC proliferation, cells were plated and activated as above but incubated for only 16 h prior to addition of Alamar Blue. Plates were read after 6 h.
Regarding `C=CCOCC(O)CCl` (configuration not stated), the outcome was inactive.

Broadly, the AC50 is the concentration at which the activity in the assay is half-maximal. For `C=CCOc1c(Br)cc(Br)cc1Br`, the AC50 was 23.7 µM (active). In the case of `O=C(Nc1ccccc1SSc1ccccc1NC(=O)c1ccccc1)c1ccccc1`, the result was inactive.

For the molecule `c1ccc2c(c1)ccc1ncccc12`, the result was inactive. Still for that read-out and setting: to `N#[N+]c1ccc2c(S(=O)(=O)[O-])cccc2c1O` belongs “inactive”. As for `CCCCNc1ccc(NCCCC)c2c1C(=O)c1ccccc1C2=O`, the result was inactive. On the same count and under the same terms, the value for `S=C(NC1CCCCC1)NC1CCCCC1` was “inactive”. Turning to `COCc1c(C(C)C)nc(C(C)C)c(/C=C/[C@@H](O)C[C@@H](O)CC(=O)O)c1-c1ccc(F)cc1`, the AC50 is 0.0229 µM (active). On to `c1ccc(-c2ccccn2)nc1`, for which the outcome was inactive. Take `O=C(Cl)c1cc(C(=O)Cl)cc(C(=O)Cl)c1`: the AC50 was 35.3 µM (active). Still for that read-out and setting: the value for `CC(C)(c1cc(Br)c(OCCO)c(Br)c1)c1cc(Br)c(OCCO)c(Br)c1` was 7.89 µM (active).

With `C=CC=CC=CCCCCC`, the outcome was inactive.

Consider `CCCCC(CC)COC(=O)c1ccccc1O` (configuration not stated), for which the result was inactive. In the case of `c1ccc2c(c1)ccc1cc3c(ccc4ccccc43)cc12`, the outcome was inactive. Same read-out and setting: the value for `CCCCC/C=C\C/C=C\CCCCCCCC(=O)OC` was “inactive”; that for `CC(C)C(=O)C(C)C` was “inactive”. The same measure, in the same setting: to `O=Nc1ccc(O)cc1` belongs “inactive”. `CCCCCCCCc1ccc(Nc2ccc(CCCCCCCC)cc2)cc1`: the outcome was inactive. Still for that read-out and setting: to `COc1ccc2nc(N)sc2c1` belongs “inactive”.

In the case of `CCCCCCCCCCCCCCCC[N+](C)(C)CC`, the AC50 is 1.71 µM (active). For `CC1OC1C1CCC2(C)OC2C1` (configuration not stated), the outcome was inactive. On to `C=CC(=O)OCC(Br)CBr` (configuration not stated), for which the AC50 is 20 µM (active). The same measure, in the same setting: to `C#CC1(O)CC[C@H]2[C@@H]3CCC4=CCCC[C@@H]4[C@H]3CC[C@@]21C` (some centres not stated) belongs 33.1 µM (active). Take `O=c1c2ccccc2oc2ccccc12`: the outcome was inactive.

For `CCOc1nc(F)cc2nc(S(=O)(=O)Nc3c(Cl)cccc3C(=O)OC)nn12`, the result was inactive. The same measure, in the same setting: the value for `C/C=C\C/C=C/CCCCCCCCOC(C)=O` was “inactive”; that for `CCO[Si](CCCN=C=O)(OCC)OCC` was “inactive”.

Values taken from PubChem BioAssay (EPA / NIEHS).
